Measurements from ChEMBL document CHEMBL4303122, “Identification of potential treatments for COVID-19 through artificial intelligence-enabled phenomic analysis of human cells infected with SARS-CoV-2” (2020).
Whole data set: some 1,600 compounds, median “Hit score” near 0.13, cut for the highest 2% near 0.46. For the sample, the highest values were picked, then their nearest neighbours and some compounds at random.

Tested on: SARS-CoV-2
Assay: Antiviral activity against SARS-CoV-2 (USA-WA1/2020 strain) measured by imaging in HRCE cells at MOI 0.4 after 96 hrs (reported as hit score from 0-1 for on-disease vs off-disease activity: scores >0.6 considered hits)
Type: functional, Homo sapiens

Row | SMILES | Hit score
1 | C[C@H](CCC(=O)O)[C@H]1CC[C@H]2[C@@H]3[C@H](O)C[C@@H]4C[C@H](O)CC[C@]4(C)[C@H]3C[C@H](O)[C@]12C [CHOLIC ACID] | 0.1604
2 | C=CC[N+]1([C@H]2C[C@H]3[C@@H]4CC[C@H]5C[C@H](O)[C@@H](N6CCOCC6)C[C@]5(C)[C@H]4CC[C@]3(C)[C@H]2OC(C)=O)CCCC1 [ROCURONIUM] | 0.1086
3 | COC(=O)C[C@](O)(CCC(C)(C)O)C(=O)O[C@@H]1C(OC)=C[C@]23CCCN2CCc2cc4c(cc2[C@H]13)OCO4 [HARRINGTONINE] | 0.07403
4 | N=C(NCCCCCCNC(=N)NC(=N)Nc1ccc(Cl)cc1)NC(=N)Nc1ccc(Cl)cc1 [CHLORHEXIDINE] | 0.08739
5 | C#C[C@]1(O)CC[C@H]2[C@@H]3CCC4=Cc5oncc5C[C@]4(C)[C@H]3CC[C@@]21C [DANAZOL] | 0.2899
6 | CCCCC(C)(O)C/C=C/[C@H]1[C@H](O)CC(=O)[C@@H]1CCCCCCC(=O)OC (some centres undefined) [MISOPROSTOL] | -0.07952
7 | CO/N=C(\C(=O)N[C@@H]1C(=O)N2C(C(=O)OCOC(=O)C(C)(C)C)=C(C)CS[C@H]12)c1csc(N)n1 | 0.2495
8 | OC[C@H]1O[C@@](CO)(O[C@H]2O[C@H](CO)[C@@H](O)[C@H](O)[C@H]2O)[C@@H](O)[C@@H]1O [SUCROSE] | 0.09545
9 | Cc1ccc2c(c1)[C@]13CCCC[C@@H]1[C@H](C2)N(C)CC3 [DIMEMORFAN] | 0.08461
10 | Nc1cccc2c(=O)[nH][nH]c(=O)c12.[Na+] | 0.2367
11 | C[C@H](O)[C@H](O)[C@H]1CNc2nc(N)[nH]c(=O)c2N1 [SAPROPTERIN] | 0.04545
12 | C[C@@H]1CCO[C@H]2Cn3cc(C(=O)NCc4ccc(F)cc4F)c(=O)c(O)c3C(=O)N12 [DOLUTEGRAVIR] | -0.02185
13 | CC(C)(C)NCC(O)c1cc(Cl)c(N)c(Cl)c1 (centres undefined) [CLENBUTEROL] | -0.07437
14 | CN1CC(=O)N2[C@H](c3ccc4c(c3)OCO4)c3[nH]c4ccccc4c3C[C@@H]2C1=O | 0.2898
15 | C#C[C@]1(O)CC[C@H]2[C@@H]3CCC4=CC(=O)CC[C@@H]4[C@H]3CC[C@@]21C [NORETHINDRONE] | 0.1388
16 | C[C@]12CC[C@@H]3c4ccc(O)cc4CC[C@H]3[C@@H]1CC[C@@H]2OC(=O)CCC1CCCC1 [ESTRADIOL CYPIONATE] | 0.1681
17 | CNC(=O)c1cc(Oc2ccc(NC(=O)Nc3ccc(Cl)c(C(F)(F)F)c3)cc2)ccn1 [SORAFENIB] | 0.2484

Row | SMILES | Hit score
18 | Nc1ncnc2c1ncn2[C@@H]1O[C@H](CO)[C@@H](O)[C@@H]1O [VIDARABINE] | -0.02251
19 | CC(C)(C)NCC(O)c1cc(Cl)c(N)c(C(F)(F)F)c1 (centres undefined) [MABUTEROL] | -0.1589
20 | C[C@]12C=CC(=O)N[C@@H]1CC[C@@H]1[C@@H]2CC[C@]2(C)[C@@H](C(=O)Nc3cc(C(F)(F)F)ccc3C(F)(F)F)CC[C@@H]12 [DUTASTERIDE] | 0.3162
21 | CC(CCC(=O)O)[C@H]1CCC2C3C[C@H](O)[C@@H]4C[C@H](O)CC[C@]4(C)C3CC[C@@]21C (some centres undefined) | 0.1858
22 | CC(C)(O)CNc1nc(Nc2ccnc(C(F)(F)F)c2)nc(-c2cccc(C(F)(F)F)n2)n1 [ENASIDENIB] | 0.1439
23 | O=C(O)c1ccccc1C(=O)Nc1ccc(S(=O)(=O)Nc2nccs2)cc1 [PHTHALYLSULFATHIAZOLE] | 0.0541
24 | Cc1ccccc1C(=O)Nc1ccc(C(=O)N2CCCC(N(C)C)c3ccccc32)cc1 (centres undefined) [MOZAVAPTAN] | 0.1836
25 | CCCCc1nc(C)c(CC(=S)N(C)C)c(=O)n1Cc1ccc(-c2ccccc2-c2nnn[nH]2)cc1 | 0.1262
26 | Cc1nccn1CCC(C(N)=O)(c1ccccc1)c1ccccc1 [IMIDAFENACIN] | 0.008612
27 | Cl.OC(CNCC(O)C1CCc2cc(F)ccc2O1)C1CCc2cc(F)ccc2O1 (centres undefined) [NEBIVOLOL HYDROCHLORIDE] | 0.4783
28 | CCOC(=O)CSCCC1NC(C(=O)O)CS1 (centres undefined) [LETOSTEINE] | 0.08225
29 | C=C1CC[C@H](O)C/C1=C/C=C1\CCC[C@]2(C)[C@@H]([C@H](C)CCCC(C)C)CC[C@@H]12 [CHOLECALCIFEROL] | 0.2186
30 | C/C=C/C[C@@H](C)[C@@H](O)[C@H]1C(=O)N[C@@H](CC)C(=O)N(C)CC(=O)N(C)[C@@H](CC(C)C)C(=O)N[C@@H](C(C)C)C(=O)N(C)[C@@H](CC(C)C)C(=O)N[C@@H](C)C(=O)N[C@H](C)C(=O)N(C)[C@@H](CC(C)C)C(=O)N(C)[C@@H](CC(C)C)C(=O)N(C)[C@@H](C(C)C)C(=O)N1C [CYCLOSPORINE] | 0.07198
31 | CC(C)NC[C@H](O)COc1ccc(CCOCC2CC2)cc1 [LEVOBETAXOLOL] | 0.4949
32 | CC(C)(C)NC[C@H](O)COc1cccc2c1CCCC2=O [LEVOBUNOLOL] | 0.1851
33 | CC[C@H](Nc1ncnc2[nH]cnc12)c1nc2cccc(F)c2c(=O)n1-c1ccccc1 [IDELALISIB] | 0.4259
34 | O=[N+]([O-])c1cncn1CCN1CCOCC1 [NIMORAZOLE] | 0.1444
